Screening data (PubChem BioAssay)
HCV NS3h FP: HCV NS3 helicase inhibitors, primary screen, biochemical, fluorescence polarization, ChemBridge library; NS3h Cy5-dT15 DNA binding; inhibition, % at 100 µM; Hepatitis C virus NS3 helicase; 16,000 tested, 1.6% active;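 active means inhibition above the average over every tested compound plus 3 SD, cut at about 40% in these data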
Cy5 interf NS3h: Cy5 fluorescence quenchers or enhancers, artefact control for HCV NS3 helicase inhibitor project, biochemical, ChemBridge library, Cy5 readout; AID 720488, 2013; 16,000 tested, 6% active; fluorescence interference ratio at 100 µM; Cy5-dT15 DNA with NS3h, fluorescence interference; actives lie on both sides; signal over control mean, under 1 quenches;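 active means compound fluorescence over control fluorescence at most 0.8, a quencher, or at least a set upper limit, an enhancer; inactive means ratio between 0.8 and the set upper limit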
* marks the source's active call; other numbers are inactive results. An excerpt weighted towards active compounds, which were near 7.6% of everything screened.

SMILES	HCV NS3h FP	Cy5 interf NS3h
CCC(=O)Nc1cccc(NC(=O)c2ccc(Cl)c(Cl)c2)c1	22	1.1
O=C(CCN1C(=O)c2ccccc2C1=O)Nc1ccccc1C(=O)N1CCOCC1	9	0.98
Cc1nn(CC(=O)N2CCCC2)c(C)c1[N+](=O)[O-]	-2	1
CCOC(=O)c1ccccc1NC(=O)CN(c1ccc(C)cc1)S(C)(=O)=O	42*	0.81
O=[N+]([O-])c1ccc(NCCNS(=O)(=O)c2ccccc2)c(Cl)c1	13	0.98
CC(C)(C)N=C1c2nn(Cc3ccccc3)nc2C(=NC(C)(C)C)c2nn(Cc3ccccc3)nc21	25	1
Cc1ccc(N2C(=O)CC(NCc3cccc(C(F)(F)F)c3)C2=O)cc1 (stereo not given)	18	1.2*
COc1ccc(/C=C2\C(=O)N(c3nc(-c4ccc(C)cc4)cs3)N=C2C)cc1	21	0.7*
C=CCNC(=O)c1ccc(-c2ccc([N+](=O)[O-])cc2)o1	24	0.96
O=C(CSCc1cccc(Br)c1)N=Nc1c(O)[nH]c2ccccc12	16	0.8*
Nc1ccc(Nc2nc(-c3ccc(Br)cc3)cs2)cc1	5	0.78*
Cc1ccc(CNC(=O)C(=O)N2CCCC2)cc1	4	1.3*
CC(C)CCNC(=O)c1cccc([N+](=O)[O-])c1	17	1
O=[N+]([O-])c1ccc(N2CCN(S(=O)(=O)Cc3ccccc3)CC2)c(Cl)c1	18	0.74*
O=C(Nc1cc(Cl)ccc1O)c1cnn2c1NC(c1ccc(Br)cc1)CC2C(F)(F)F (stereo not given)	10	0.99
CCOc1ccc(S(=O)(=O)N(CC(=O)NC)c2ccc(C)cc2)cc1	0	1.2*
COc1ccc2c(c1)OCC/C2=N/OC(=O)c1ccc(C)cc1	20	1
Cc1nn(-c2ccc(Cl)cc2Cl)c2c1C(=O)CC(C)(C)C2	4	0.98
O=C(/C=C/c1ccc(OCc2ccccc2)cc1)c1ccc(Br)cc1	-5	1.1
O=C1CC(c2ccccc2)CC2=C1C(c1ccc([N+](=O)[O-])cc1)Nc1ccc(C(=O)c3ccccc3)cc1N2 (stereo not given)	10	1.1
Cc1cc(Br)ccc1N1C(=O)/C(=C/c2cc(C)n(C)c2C)C(=O)NC1=S	-12	1.2*
CCCCNC(=O)/C(=C/c1ccc(-c2cccc([N+](=O)[O-])c2)o1)NC(=O)c1ccc(OC)cc1	12	0.99
Cc1ccc(OCCNc2cc(N3CCN(C)CC3)ccc2[N+](=O)[O-])cc1C	21	0.61*
CCOc1ccccc1/C=C1/C(=O)NN(c2ccc(C)c(Cl)c2)C1=O	14	0.74*
COc1ccccc1-c1c(C(F)(F)F)oc2c(CN3CCCC3)c(O)ccc2c1=O	1	1.1
SMILES	HCV NS3h FP	Cy5 interf NS3h
CC(C)CC(NC(c1ccccc1)(c1ccccc1)c1ccccc1)C(=O)O (stereo not given)	9	0.58*
Fc1ccc(-c2nnc(-c3ccco3)o2)cc1	-9	0.99
O=C1C(=O)N(c2ccccc2Br)C(=O)N1c1cccc(Cl)c1	19	0.7*
Cc1ccc(NC(=O)c2ccc(Oc3ccc([N+](=O)[O-])cc3)cc2)cc1C	5	0.95
COc1ccc(NC(=O)COc2cccc3ccccc23)cc1	16	0.77*
O=C(Nc1c(C(=O)N2CCCCCC2)cnn1-c1ccccc1)c1cccc(F)c1	31	1.3*
CC1CCN(C(=O)COc2ccc(-c3ccccc3)cc2)CC1	25	0.67*
O=C(Nc1ccc(NC(=O)c2ccc(-c3ccc([N+](=O)[O-])cc3)o2)cc1)c1ccco1	-40	0.67*
O=C(CSc1cc(Cl)ccc1Cl)Nc1ccccc1[N+](=O)[O-]	5	0.99
CN1CCN(C(=O)/C(=C/c2ccc([N+](=O)[O-])cc2)NC(=O)c2ccccc2Cl)CC1	0	1.1
O=C1/C(=C/c2ccc(F)cc2)SC(=S)N1C1CCS(=O)(=O)C1 (stereo not given)	11	1
COc1ccc(-n2nc3cc(C)c(NC(=O)c4ccco4)cc3n2)cc1	24	1.1
CCOC(=O)C(=CNCCC(=O)O)C(=O)OCC	3	1.1
Cc1ccc2c(-c3ccc([N+](=O)[O-])cc3)cc(=O)[nH]c2c1	1	0.62*
Cc1cc(C(=O)N/N=C\c2ccc(-c3ccc(Cl)cc3)o2)n[nH]1	-6	0.94
O=[N+]([O-])c1ccc(Cl)cc1NCCOc1ccc(F)cc1	21	0.69*
CCC1CCCCN1C(=O)c1cnn2c(C(F)(F)F)cc(-c3ccc(C)cc3)nc12 (stereo not given)	17	1.1
O=C(c1cc(Cl)ccc1Cl)N1CCN(c2ccccc2)CC1	5	0.61*
COc1ccc(CCNc2cc(N3CCN(C(=O)c4ccc(Cl)cc4)CC3)ccc2[N+](=O)[O-])cc1OC	-2	1.1
Cn1c(=O)c(N2CCCCC2)c2c3c(cccc31)C(=O)c1ccccc1-2	-11	1
COc1cccc2sc(NC(=O)c3cccc(Cl)c3)nc12	10	1
CCCSc1nnc(NC(=O)Nc2ccc(Cl)cc2)s1	10	1
CN(C)c1cccc(NC(=O)c2cc3ccccc3o2)c1	16	0.95
O=C1/C(=C\c2ccc([N+](=O)[O-])cc2)SC(=S)N1c1cccc(C(F)(F)F)c1	-4	1.1
CC1(C)CC(=O)C(=Cc2cn(-c3ccccc3)nc2-c2cccs2)C(=O)C1	14	0.86
SMILES	HCV NS3h FP	Cy5 interf NS3h
CCOC(=O)c1ccc(NC(=O)CN(c2ccc(C)cc2)S(C)(=O)=O)cc1	21	1
Cc1cc(/C=C2\C(=O)NC(=O)N(c3ccc4c(c3)OCO4)C2=O)c(C)n1-c1ccccc1	-2	1
CCOc1ccc(N/C=C\C(=O)c2ccc3c(c2)OCO3)c([N+](=O)[O-])c1	29	1
COc1ccc(C(=O)NC(=S)Nc2ccc(S(=O)(=O)N=C(N)N)cc2)cc1	10	0.93
CCOC(=O)C1=C(C)N=c2s/c(=C\c3ccc([N+](=O)[O-])o3)c(=O)n2C1c1ccc(OCC)cc1 (stereo not given)	-6	0.86
Cc1ccc(C(=O)N/C(=C\c2cccc([N+](=O)[O-])c2)C(=O)Nc2ccc(C)cc2C)cc1	6	1.3*
C=CCN1C(=O)/C(=C\c2cc(Br)c(OCc3ccc(F)cc3)c(OC)c2)SC1=S	-9	1.2
CC(=O)c1cccc(N2C(=O)C3C4C=CC(C4=C(C)C)C3C2=O)c1 (stereo not given)	-1	1.1
O=C(Nc1cccc(NC(=S)NC(=O)c2ccco2)c1)c1cccc(Cl)c1	-6	1.1
CCOC(=O)COc1c(C)cccc1C	-6	1
O=C(Nc1nc2ccccc2n1Cc1ccc(Cl)cc1)c1ccccc1	23	0.74*
NC(=O)CN1C(=O)/C(=C2\SC(=S)N(Cc3ccccc3)C2=O)c2ccccc21	7	0.8*
COC(=O)c1cc(NC(=O)c2cc(I)ccc2Cl)cc(C(=O)OC)c1	-4	0.9
O=C1NN(c2ccc(Cl)c(Cl)c2)C(=O)/C1=C/c1ccc(Cl)c([N+](=O)[O-])c1	37	0.87
O=C(Nc1ccccc1-c1ccccc1)c1ccc(I)cc1	17	1
O=C(O)C(Cc1ccccc1)N1C(=O)/C(=C/C(Cl)=C/c2ccc([N+](=O)[O-])cc2)SC1=S (stereo not given)	-2	0.78*
NC1=NC(=O)/C(=C\c2ccc(-c3ccc([N+](=O)[O-])cc3)o2)S1	-2	1.2*
C=CCN=CC1=C(O)CC(C)(C)CC1=O	6	1
Cc1ccc(-c2cc(NC(=O)c3ccc(Cl)cc3Cl)n[nH]2)cc1	-3	0.82
O=C(Nc1ccc(Cl)c(Cl)c1)c1nn2c(c1Br)NC(c1cccs1)CC2C(F)(F)F (stereo not given)	12	1
COCCOC(=O)c1c(C)oc2ccc(OCc3cccc(F)c3)cc12	9	0.93
Cc1ccc(N2C(=O)CC(N3CCN(Cc4ccccc4)CC3)C2=O)cc1 (stereo not given)	-1	1
